Hits are enriched below; roughly 5.4% of the tested compounds scored in any of these assays.
12-hLO inh: inhibitors of human 12-lipoxygenase (ALOX12); 150,000 compounds, 0.12% hits; P18054; purified 12-hLO, xylenol orange hydroperoxide absorbance; Potency, µM (series often up to 57.1 µM), for inactives: at the highest dose activity change, negative = inhibition, actives largely listed as inhibitors; note: potency is the fitted concentration of half-maximal effect; nearly all actives have a fitted effect of over 55% in size
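Hydroperoxide output read as Fe(III)-xylenol orange absorbance, 573-to-405 nm ratio, after 30 min reaction with 40 uM arachidonic acid. Enzyme: 150 nM purified human 12hLO, 15 min compound preincubation; 25 mM Hepes pH 7.0, room temperature.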
HPGD inh: HPGD (human) dehydrogenase inhibition. 150,000 compounds, 4.3% hits. P15428. purified HPGD, NADH fluorescence kinetic, PGE2 substrate. Potency, µM, for inactives: top-dose activity change, negative = inhibition, most hits filed as inhibitors; active = well fitted inhibition curve with a large enough effect, not every such curve was filed as active; inconclusive = small, poorly fitted or top-dose-only effect, or another doubt; inactive = no such curve, though single readings can be large or run the other way; note: potency is the fitted concentration of half-maximal effect
Target sequence (P15428 whole entry, looked up): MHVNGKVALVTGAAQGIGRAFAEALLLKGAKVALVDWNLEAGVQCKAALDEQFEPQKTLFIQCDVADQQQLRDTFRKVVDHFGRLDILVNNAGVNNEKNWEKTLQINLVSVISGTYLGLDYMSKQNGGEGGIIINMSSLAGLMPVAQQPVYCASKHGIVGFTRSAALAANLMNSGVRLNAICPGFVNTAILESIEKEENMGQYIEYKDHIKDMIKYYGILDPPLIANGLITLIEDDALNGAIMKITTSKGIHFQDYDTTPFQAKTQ
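NADH formation kinetics: reaction with 30 uM PGE2 and 1 mM NAD+ (final), 20 nM enzyme, Tris-HCl pH 8 with Tween 20, after 15 min compound preincubation at room temperature. Fluorescence change, last versus first of five reads.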
IMPase Li inh: IMPase inhibition in cells with lithium potentiation; CHO-M1 cells, IP1 TR-FRET (IP-One), carbachol + lithium; Potency, µM (top dose mostly 59.4 µM), without a hit: at the top dose activity, negative = IMPase inhibition, hits mostly inhibitors; 210,000 compounds, 0.35% hits;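 note: IP1 builds up when IMPase is blocked and the TR-FRET signal falls; potency is the fitted concentration of half-maximal effect; plate controls were basal vehicle for no effect and high inhibitor control for full effect; nearly all actives have a fitted effect of over 50% in size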
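CHO cells stably expressing M1 receptor (2000/well, cultured 16–30 h) treated 30 min at 37C with compound plus low lithium. Cytosolic IP1 by TR-FRET (665/620 ratio and 620 channel) after 10 min lysis; AC50 by Hill fit.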
15-hLO-2 inh: blocks human 15-lipoxygenase 2 activity; O15296; purified 15hLO-2, xylenol orange hydroperoxide absorbance; Potency, µM (titrated, usually from 57.1 µM), for inactives: at the highest dose activity change, negative = inhibition, most hits filed as inhibitors; 110,000 compounds, 0.56% hits; AID 881; note: potency is the fitted concentration of half-maximal effect; nearly all actives have a fitted effect of over 60% in size
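Screening format was qHTS against 50 nM purified 15hLO-2 in Hepes pH 7.5 with detergent. Activity follows hydroperoxide formation from 45 uM arachidonic acid, measured as 573:405 nm absorbance ratio of the ferric-xylenol orange complex.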
IMPase inh: cell-permeable inhibitors of inositol monophosphatase (IMPase). CHO-M1 cells, IP1 accumulation, HTRF TR-FRET ratio. inhibition (IP1 accumulation), % at 46.1 µM. 120,000 tested, under 10 active. AID 901; active = well fitted curve in the direction sought with a large enough effect in the signal ratio, not every such curve was filed as active; inconclusive = small, poorly fitted or top-dose-only effect, or a change in a side signal; inactive = no such curve, though single readings can be large or run the other way; the % refers to the signal ratio;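 note: cells stimulated with carbachol in lithium chloride buffer; plate controls were DMSO basal wells for no effect and reference inhibitor wells for full effect; higher means more IMPase inhibition seen as more IP1 and lower FRET ratio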
Target sequence (P97697 whole entry, looked up): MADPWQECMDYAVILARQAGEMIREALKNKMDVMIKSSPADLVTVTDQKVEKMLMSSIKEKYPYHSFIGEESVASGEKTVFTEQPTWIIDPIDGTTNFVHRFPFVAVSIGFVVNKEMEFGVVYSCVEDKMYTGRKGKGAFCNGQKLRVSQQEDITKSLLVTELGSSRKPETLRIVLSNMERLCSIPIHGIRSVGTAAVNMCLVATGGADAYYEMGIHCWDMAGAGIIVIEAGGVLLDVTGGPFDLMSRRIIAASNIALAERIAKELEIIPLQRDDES
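Seeded CHO-M1 cells were dosed with compound at up to 46 uM, stimulated with carbachol for 30 min, then lysed in IP-One detection reagents. Higher IP1 lowers the TR-FRET signal.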
PNC inhibitor: perinucleolar compartment assembly inhibition. PC3M PTB-GFP, PNC prevalence imaging, 16 h; hits give low values. AID 2417. activity change (PNC), negative = inhibition, % at 10 µM. 140,000 compounds, 3.1% hits;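 active = readout at or below -70, meaning at least 70% loss of cells showing the perinucleolar compartment, a nuclear body marking cancer cells; inconclusive = readout between -30 and a set limit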;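 note: plate controls were DMSO wells for no effect and camptothecin positive control wells for full effect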
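PC3M cells stably expressing PTB-GFP, 750–1000 cells/well, treated 16 h at 37 °C with compound (23 nl of library stock), in duplicate. After paraformaldehyde fixation and Hoechst stain, imaged at 20x; PNC prevalence scored by image analysis.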
* = called active by the depositor; ? = inconclusive; / = no result given; [ ] = dose if it differs, or a comment. Unless noted, calls come from the whole dose curve; as a rule, active = well fitted curve in the direction sought with a large enough effect; inconclusive = small, poorly fitted or top-dose-only effect, or another doubt; inactive = no such curve, though single readings can be large; an effect the other way counts as inactive or inconclusive. Unless noted, % is set by controls: 0 for no effect and ±100 for the full control effect.

SMILES	12-hLO inh	HPGD inh	IMPase Li inh	15-hLO-2 inh	IMPase inh	PNC inhibitor
Cc1ccc(Cn2nnc3c(=O)[nH]c(C4CCN(S(=O)(=O)c5ccc(F)cc5)CC4)nc32)cc1	-13%	-16%	11%	/	6	122
CCCCn1c(=S)[nH]c2c(oc3ccc(Cl)cc32)c1=O	-5%	-7%	10µM*	/	-23	48
O=C(OCC(=O)N1CCN(C(=O)c2ccco2)CC1)c1cc(-c2ccco2)nc2ccccc12	-19%	?	-11%[38.3 µM]	13µM*	-15	34
O=C(NCC1CCCO1)c1cc(C(=O)C2CCCCC2)c[nH]1 (stereo not given)	/	/	-7%	/	/	/
Cc1[nH]nc2c1C(Cc1ccccc1)C(C#N)=C(N)O2 (stereo not given)	-2%	?	27%[38.3 µM]	-4%	-7	1
COC(=O)CC1C(=O)NCCN1C(=S)Nc1ccccc1 (stereo not given)	1%	-14%	-6%	/	/	90
Oc1ccc(NCc2ccccc2OCc2ccccc2)cc1	-6%	14µM*	34%	/	-8	0
CCn1c(SCC(=O)N/N=C/C=C/c2ccco2)nnc1-c1ccc(OC)cc1	-21%	32µM*	-2%	/	11	?
O=C(Nc1ccc(Cl)cc1)Nc1ccc(S(=O)(=O)Nc2ncccn2)cc1	/	/	10%	/	/	/
CCOC(=O)CSc1nc(C)cc(=O)[nH]1	0%	-8%	-9%[38.3 µM]	0%	-8	-9
CCOc1ccc(C(=O)NCC(C)C)cc1	-3%	18µM*	-4%[38.3 µM]	-1%	-13	7
Cc1cc(Cc2cc(C)cc(C(C)(C)C)c2O)c(O)c(Cc2cc(C)cc(C(C)(C)C)c2O)c1	-14%[11.4 µM]	-4%	8%	-25%[11.4 µM]	/	/
CCC(C)OC(=O)C1=C(C)O[C@]23OC(N)=C(C#N)[C@]12C(=O)c1ccccc13 (stereo not given in full)	7%	-22%	26%	/	-20	-100*
CCNc1c(C(=O)O)ccc2c1C(=O)c1ccccc1C2=O	1%	-12%	48%	/	11	-85*
O=c1c(O)c(-c2ccccc2)oc2cc(O)cc(O)c12	2%	-28%	17%	-17%	3	/
COC(=O)C1(C(=O)OC)CC2=CCC3C(=O)N(c4ccccc4)C(=O)C3C2Cc2ccccc2[C@@H]1C[N+](=O)[O-] (stereo not given in full)	0%	-2%	0%	/	/	/
O=C(CSc1nc(-c2ccco2)cc(C(F)(F)F)n1)Nc1ccc(C(=O)N2CCCCC2)cc1	-1%	0.56µM*	27%[38.3 µM]	-3%	8	-16
CC(C)(C)c1ccc(O)c(CN(Cc2cc(C(C)(C)C)ccc2O)c2ccccc2)c1	3%[11.4 µM]	-10%	7%	4%[11.4 µM]	/	/
CCOC(=O)N1CCN(CCC(=O)c2ccc(Cl)cc2)CC1	-3%	25µM*	25%[38.3 µM]	?	9	2
CCOc1ccc(NC(=O)Nc2cc(-c3ccccc3)sc2C(=O)OC)cc1	-2%	-21%	11%	/	-2	?
C=NCc1cc2c(OC[C@@H](O)CNC(C)(C)C)cccc2[nH]1	/	/	-26%	/	/	/
O=C(c1ccc(=O)n(Cc2ccccc2)n1)N1CCN(C/C=C/c2ccccc2)CC1	-5%	-3%	35%[38.3 µM]	8%	6	-107*
Cc1cc(C(=O)NCC(c2ccco2)N(C)C)no1 (stereo not given)	-1%	3%	-1%	3%	2	-93*
Cc1ccc(OCc2nn3c(-c4ccco4)nnc3s2)cc1	-6%	/	/	-6%	1	13
C[C@@H](C(=O)NCC1CC1)[C@H]1C[C@]1(C)[C@H](NC(=O)OCc1ccccc1)c1ccccc1	-3%	-9%	10%	11%	/	-1
COCC(=O)Nc1ccc(N(C)C)cc1	-6%	?	28%[38.3 µM]	-5%	1	-81*
Cc1cccc(OCCN2C(=O)C(=O)c3cccc(C)c32)c1	0%	-15%	-1%	/	/	-16
N#Cc1ccc(CS(=O)(=O)c2nnnn2-c2ccccc2)cc1	/	-5%	13%	/	/	/
N#Cc1cc2c(nc1SCc1ccccc1)CCCCC2	-4%	-8%	20%[38.3 µM]	-4%	12	-1
CC(C)c1ccc(C2CC(=O)N3CN(Cc4ccco4)CSC3=C2C#N)cc1 (stereo not given)	?	16µM*	-4%[38.3 µM]	?	-5	-16

Screens: PubChem BioAssay, National Center for Advancing Translational Sciences (NCATS)
